# Screening data: PubChem BioAssay, several laboratories
# NFkB transloc pot: enhances IL-1B driven NFkB nuclear translocation; activation, % at 2 µM; AID 819; HUVEC IL-1B NFkB p65 nuclear translocation imaging; 94,000 tested, 0.3% active;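 active means activation above 40%, about the mean plus 3 SD, also judged a hit on visual image review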;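 further: percent activation is computed from the nuclear over cytoplasmic p65 intensity ratio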
# IL1B cytotox: HUVEC cytotoxicity counter-screen, IL-1B stimulated. HUVEC cell count loss, Hoechst imaging. 94,000 tested, 0.41% active. cell count reduction, % at 2 µM;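 active means cell count reduction more than 3 SD above the screen-wide mean, cut at about 70% in these data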;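 further: normalized per plate to untreated control cells as the no-loss baseline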
# Phagocyt inh: inhibitors of macrophage phagocytosis | inhibition, % at 5 µM | J774A.1 macrophage IgG-bead phagocytosis, imaging | 110,000 tested, 0.07% active;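 active means inhibition above the mean of the plate negative controls plus 5 SD, cut at about 13% in these data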;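 further: phagocytic index as fraction of beads internalized from green versus red external bead signal; plate controls were DMSO negative control for no effect and cytochalasin-D positive control for full effect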
# IL1B NFkB inh: blocks IL-1B driven NFkB nuclear translocation in HUVEC cells | HUVEC IL-1B NFkB p65 nuclear translocation imaging | inhibition, % at 2 µM | 94,000 tested, 0.43% active | AID 796;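 active means inhibition above about 30% together with a positive call from visual inspection of the well image, limit read from the data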;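 further: nuclear over cytoplasmic p65 intensity ratio measured by imaging; 0% = IL-1B stimulated DMSO wells and 100% = unstimulated DMSO wells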
# HUVEC tox TNFa: toxic to HUVEC cells under TNF alpha stimulation | HUVEC TNFalpha-stimulated, Hoechst cell count, imaging | cell count reduction, % at 2 µM | 93,000 tested, 0.17% active;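 active means cell count reduction exceeding the screen mean by over 5 SD, scaled to untreated wells per plate, cut at about 78% in these data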;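 further: cells counted after 24 h of TNF alpha exposure following the 1 h pretreatment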
# VCAM1 TNFa inh: reduces TNF alpha induced VCAM1 expression in HUVEC | inhibition, % at 2 µM | 95,000 tested, 0.48% active | HUVEC TNFa-induced VCAM-1 immunofluorescence, high-content imaging;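 active means inhibition above the batch mean plus 3 SD, with images confirmed as a hit by eye, cut at about 37% in these data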;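 further: 0% = TNF-stimulated DMSO wells and 100% = unstimulated control wells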
# An asterisk follows results filed as active; . = not tested or not shown; [ ] = remark or other dose. Compounds with a hit are over-represented: about 1.2% of the library has one in this group of screens.
SMILES,NFkB transloc pot,IL1B cytotox,Phagocyt inh,IL1B NFkB inh,HUVEC tox TNFa,VCAM1 TNFa inh
COc1ccc(C(=O)c2c(C(F)(F)F)oc3c2C(=O)c2ccccc2C3=O)cc1,32,7,3,-32,30,94*
COc1ccc(-c2c(C#N)c(SCC(=O)Nc3ccccc3)nc3c2CCCC3)cc1,-5,6,.,5,-31,-3
Oc1ccc(N=Nc2n[nH]c(-c3ccc(Cl)cc3)n2)cc1,3,-43,-4,-3,-19,11
O=C(Nc1ccc2c(c1)OCO2)c1cccc(F)c1,-12,90*,2,12,13,-12
Cc1ccc2nc(SCc3cn4cccnc4n3)[nH]c2c1,.,.,-10,.,.,.
CSc1nnc2n(C3CCCCC3)c(=O)c3c4c(sc3n12)CCCC4,.,.,-3,.,.,.
CN(C)CCCOC(=O)c1ccccc1,5,12,0,-5,0,-1
CCOc1ccc(C(=O)C(c2ccccc2)N2CCOCC2)cc1 (stereo not drawn),2,14,0,-2,66,76*
Cc1c(Cl)cccc1-n1ccnc1SCC(=O)O,-1,8,0,1,78*,94*
COc1ccc(OC)c(C2CC(=O)c3c([nH]c(C(=O)OC(C)C)c3C)C2)c1 (stereo not drawn),-27,30,0,27,57,41*
CCOC(=O)NC(NC(=S)Nc1ccc(OCC)cc1)C(Cl)(Cl)Cl (stereo not drawn),.,.,29*[artifact],.,.,.
O=C(NC1CC1)c1c[nH]c2ccc(S(=O)(=O)Nc3cccc(C(F)(F)F)c3)cc2c1=O,2,91*,.,-2,-5,4
Cc1ccc(Nc2nc(N)c([N+](=O)[O-])c(NCc3ccco3)n2)cc1C,.,.,-11,.,.,.
Cc1n[nH]c(C)c1CCc1nc2c3ccccc3nc(SCC(=O)Nc3ccccc3F)n2n1,-9,86*,-1,9,15,10
CCCn1c(NCc2ccccn2)nc2ccccc21,-96,92*,.,96*,-6,15
CCOC(=O)c1cnc(-n2nc(C)cc2C)nc1N1CCOCC1,11,13,1,-11,74,92*
Cc1nnc(SCc2ccccc2C#N)n1-c1ccccc1,24,82*,0,-24,-2,2
CCCNc1nc2c(c(=O)n(C)c(=O)n2C)n1CCc1ccccc1,-100,-31,4,100*,-25,19
O=C(CSc1nnc(NC(=O)c2ccccc2Cl)s1)Nc1ccc2c(c1)oc1ccccc12,.,.,-2,.,.,.
COc1ccccc1NC(=O)C(C)NS(=O)(=O)c1ccccc1 (stereo not drawn),-8,73*,.,8,-11,1
COc1cc(NS(=O)(=O)c2ccc(Nc3nc(-c4ccccc4)cs3)cc2)nc(OC)n1,.,.,-11,.,.,.
CSc1oc(-c2ccco2)nc1S(=O)(=O)c1ccccc1,-13,11,0,13,82*,13
COCc1cc(C)c2c(N)c(C#N)sc2n1,-31,21,-2,31*,24,5
CN(c1ccccc1C(=O)Nc1ccc(S(=O)(=O)N2CCCCC2)cc1)S(C)(=O)=O,-99,94*,-2,99*,5,16
NC(=O)N1CCN(C(=O)c2ccco2)CC1,-31,84*,0,31*,-7,-6
SMILES,NFkB transloc pot,IL1B cytotox,Phagocyt inh,IL1B NFkB inh,HUVEC tox TNFa,VCAM1 TNFa inh
O=C1CCC(=O)N1c1cccc(OS(=O)(=O)c2ccccc2)c1,.,.,-3,.,.,.
CCn1cc(C(=O)OCc2ccccc2)c(=O)c2ccc(C)nc21,16,-9,10,-16,9,23
CS(=O)(=O)Nc1cccc(C2=NN(C(=O)c3ccccc3Cl)C(c3ccccc3O)C2)c1 (stereo not drawn),.,.,-3,.,.,.
CCOC(=O)c1ccc2[nH]c3c(c2c1)CCCCC3=O,41*,16,.,-41,5,-6
Cc1ccc(NC(=O)Cn2nnc(-c3ccccc3NC(=O)c3cccs3)n2)cc1,1,-10,.,-1,55,60*
O=C(NCCOC12CC3CC(CC(C3)C1)C2)c1cccc(Br)c1,11,-16,.,-11,21,8
O=C1CC(c2ccc(F)cc2)Cc2nc(NCC3CCCO3)ncc21 (stereo not drawn),-48,-8,2,48*,-12,14
CCn1nc(NC(=O)c2ccccn2)c2cc3cccc(C)c3nc21,51*,-14,0,-51,-26,11
COc1ccc(OC)c(C2C3=C(COC3=O)Nc3cc4c(cc32)OCO4)c1 (stereo not drawn),-10,26,.,10,76,96*
O=C(NCc1ccco1)C(=O)NCC1OCCCN1S(=O)(=O)c1ccccc1 (stereo not drawn),.,.,0,.,.,.
COc1ccccc1NC(=O)N1CCN(c2ccccc2F)CC1,-4,2,-1,4,10,46
Cc1ccc(S(=O)(=O)NCCCN2CCOCC2)c(C)c1,.,.,-1,.,.,.
CCCC1=Nc2cc(C(=O)NCCCOCC)ccc2Sc2ccccc21,.,.,11,.,74,94*
O=S(=O)(c1ccccc1)n1c(C(O)c2ccccn2)cc2ccccc21 (stereo not drawn),.,.,-5,.,.,.
Cn1c2ccc(F)cc2c2ncn(Cc3ccco3)c(=O)c21,-32,-4,-1,32*,-14,-1
CCN(CC)c1ccc2c(c1)OC(N)=C(C#N)C2c1cccnc1 (stereo not drawn),6,63,.,-6,51,39*
O=S(=O)(c1cccs1)N1CCN(CC(O)COC2CCCc3ccccc32)CC1 (stereo not drawn),-20,-15,1,20,-2,-3
COc1ccccc1N1CCN(C(=O)c2cc3n(n2)C(C(F)(F)F)CC(c2ccco2)N3)CC1 (stereo not drawn),.,.,-2,.,.,.
On1onc2c3cc(-c4ccccc4)nc3ccc21,-1,35,4,1,13,12
O=C(CSCc1ccc(Br)cc1)N1CCOCC1,42*,-16,8,-42,0,24
CCCc1oc(C(=O)O)cc1CN1CCOCC1,-32,14,1,32*,-21,-8
Cn1ncc(Br)c1C(=O)Nc1ccc(F)cc1F,-98,88*,.,98*,12,-3
Oc1ccc(Nc2nc(-c3ccc4ccccc4c3)cs2)cc1,-22,2,0,22,-8,75*
CSc1nnc2n(-c3ccccc3)c(=O)c3c4c(sc3n12)CCC4,-3,2,-1,3,77,58*
Cc1nnc(NC(=O)c2ccccc2C(=O)O)s1,-9,-3,2,9,-8,6
COc1ccc(CCNC(=O)C2CC(=O)N(c3ccccc3)C2)cc1OC (stereo not drawn),-4,88*,0,4,-40,5
CC1CN(C(=O)C2(C)CC2(Br)Br)CC(C)O1 (stereo not drawn),.,.,-7,.,.,.
CC(=O)NN1C(=O)/C(=C/c2ccc(C(C)C)cc2)SC1=S,.,.,-3,.,.,.
